# PubChem BioAssay (NCI)
# This is part of a sample that, as a whole, favours compounds with a hit. Of some 83,000 tested, about 20% had one in any assay.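 Cells were grown in 96-well plates and exposed to the test compound at a single concentration for 48 hours; results are reported as percent growth, with values below 10 considered active.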 Unmarked numbers belong to inactive results. The source made the active and inactive calls.
# Columns and labels:
# Test in all cases: NCI-60 one-dose screen, 48 h (100 = growth as untreated, 0 = no growth, -100 = all killed)
# Details in all cases: 10 µM
# 786-0 renal = test system: 786-0 renal
# MALME-3M melanoma = test system: MALME-3M melanoma
# EKVX NSCLC = test system: EKVX NSCLC
# SN12C renal = test system: SN12C renal
# TK-10 renal = test system: TK-10 renal
# ACHN renal = test system: ACHN renal
# A498 renal = test system: A498 renal
# CCRF-CEM leukemia = test system: CCRF-CEM leukemia
# RPMI-8226 leukemia = test system: RPMI-8226 leukemia
# OVCAR-5 ovarian = test system: OVCAR-5 ovarian
# OVCAR-4 ovarian = test system: OVCAR-4 ovarian
# IGROV1 ovarian = test system: IGROV1 ovarian
# OVCAR-3 ovarian = test system: OVCAR-3 ovarian
# NCI/ADR-RES ovarian = test system: NCI/ADR-RES ovarian
# BT-549 breast = test system: BT-549 breast
# MDA-MB-435 melanoma = test system: MDA-MB-435 melanoma
# MCF7 breast = test system: MCF7 breast
# HCT-116 colon = test system: HCT-116 colon
# HCC-2998 colon = test system: HCC-2998 colon
# KM12 colon = test system: KM12 colon
Structure (SMILES),growth (786-0 renal),growth (MALME-3M melanoma),growth (EKVX NSCLC),growth (SN12C renal),growth (TK-10 renal),growth (ACHN renal),growth (A498 renal),growth (CCRF-CEM leukemia),growth (RPMI-8226 leukemia),growth (OVCAR-5 ovarian),growth (OVCAR-4 ovarian),growth (IGROV1 ovarian),growth (OVCAR-3 ovarian),growth (NCI/ADR-RES ovarian),growth (BT-549 breast),growth (MDA-MB-435 melanoma),growth (MCF7 breast),growth (HCT-116 colon),growth (HCC-2998 colon),growth (KM12 colon)
C[C@H]1[C@@H](CC(=O)N[C@@H](Cc2coc3ccccc23)B(O)O)O[C@@H]2OC3(C)CC[C@H]4[C@H](C)CC[C@@H]1[C@@]24OO3,16.5%,-60% (active),7.62% (active),-78.6% (active),16.5%,13.2%,36.6%,-10.3% (active),-7.66% (active),-57.1% (active),18.3%,-16.1% (active),-14.9% (active),27.6%,-92% (active),-53.8% (active),12%,-85.3% (active),-97.2% (active),-20.4% (active)
CC[C@]12C=CCN3CC[C@@]4(c5ccc(OC)cc5N(C)[C@H]4[C@@](O)(C(=O)OC)[C@@H]1OC(=O)CCC[P+](C1CCCCC1)(C1CCCCC1)C1CCCCC1)[C@@H]32,-16.3% (active),-96.1% (active),15.4%,-40.5% (active),-48.6% (active),32%,21.8%,-40.9% (active),-43.4% (active),11%,17.7%,-85.9% (active),-48.6% (active),100%,-97.4% (active),-80.1% (active),-72.2% (active),0.156% (active),-92.6% (active),-63.4% (active)
C[C@H]1[C@H](OC(=O)CCC(=O)N(CCCc2cn(-c3ccc([N+](=O)[O-])cc3)nn2)CCNc2ccnc3cc(Cl)ccc23)O[C@@H]2OC3(C)CC[C@H]4[C@H](C)CC[C@@H]1[C@@]24OO3,47.1%,47.5%,46.8%,54.9%,51.2%,37.5%,116%,26.3%,28.7%,54.3%,41.8%,44.9%,40.8%,30.6%,43%,31.5%,10.4%,31.1%,49.9%,33.6%
CC12OOC(C)(OO1)C2CCC(=O)OCCNc1ccnc2cc(Cl)ccc12 (stereo not given),-29.3% (active),-73% (active),-60.6% (active),84.3%,66.3%,-93.8% (active),109%,9.26% (active),8.42% (active),94.7%,-39.8% (active),39.7%,-65.9% (active),53.2%,93.1%,31.3%,24.2%,0.954% (active),88.5%,60.6%
COCCOCCOCCOc1ccc(-n2cc(CCCN(CCNc3ccnc4cc(Cl)ccc34)C(=O)CCC(=O)O[C@@H]3O[C@@H]4OC5(C)CC[C@H]6[C@H](C)CC[C@@H]([C@H]3C)[C@@]46OO5)nn2)cc1,47%,-61.2% (active),53.5%,52.2%,52.5%,47.1%,94.9%,26.4%,26.3%,52.2%,45.7%,44.8%,35.3%,26.8%,4.88% (active),24.8%,22.2%,15.5%,67.2%,28.6%
O=C(NC([Se])=NC1CCCCC1)c1ccccc1,39.4%,94.4%,19%,39.6%,28.8%,34.5%,73.3%,54.5%,56.2%,62.2%,75.7%,13.6%,48.4%,23.3%,75.8%,42.4%,29.8%,30.4%,62.8%,35.5%
O=C(/C=C/c1ccc(Cl)cc1Cl)c1nc2ccccc2n1Cc1ccc(Br)cc1,32.6%,84%,61.6%,75.7%,99.8%,71.3%,103%,5.89% (active),2.18% (active),98%,73.7%,68.4%,68.4%,82.1%,59.2%,79.2%,17.1%,25.8%,70.4%,82.7%
O=C(/C=C/c1ccccc1Cl)c1nc2ccccc2n1Cc1ccc(F)cc1,-95.3% (active),-80% (active),-91.6% (active),-89.4% (active),-44.2% (active),-88% (active),62.5%,-25.4% (active),-29.7% (active),-66.3% (active),4.42% (active),-78.1% (active),-50.8% (active),-56% (active),-92.2% (active),-46.7% (active),-59.3% (active),-96.3% (active),-99.7% (active),-60.5% (active)
CC[C@@]12CC(C(=O)OC)=C3Nc4cc5c(cc4[C@@]34CCN(C[C@H]3O[C@H]31)[C@@H]24)[C@@H]1[C@H](O5)[C@@H](O)[C@@]2(CC)CC(C(=O)OC)=C3Nc4cc(OC)ccc4[C@@]34CCN1[C@@H]24,22.2%,21%,31.3%,27.1%,16.2%,17.8%,-15.3% (active),15%,0.732% (active),34.3%,5.36% (active),2.51% (active),7.91% (active),1.32% (active),-16.9% (active),9.48% (active),2.22% (active),-0.466% (active),-65% (active),10.2%
C[C@H]1[C@@H](Oc2ccc(-c3cn(-c4ccnc5cc(Cl)ccc45)nn3)cc2)O[C@@H]2OC3(C)CC[C@H]4[C@H](C)CC[C@@H]1[C@@]24OO3,35.1%,13.7%,29.7%,24.3%,35.4%,14.3%,95%,38.8%,23%,19.2%,40.9%,34.3%,32.7%,19.6%,24.9%,35.6%,19.3%,15.8%,48.8%,25.6%
CC[C@]12C=CCN3CC[C@@]4(c5ccc(OC)cc5N(C)[C@H]4[C@@](O)(C(=O)OC)[C@@H]1OC(=O)CCC[P+](c1ccc(F)cc1)(c1ccc(F)cc1)c1ccc(F)cc1)[C@@H]32,80.9%,-32.6% (active),58.1%,16.6%,63.9%,101%,101%,20%,24.4%,67%,48.6%,-15% (active),21.1%,104%,-9.4% (active),6.69% (active),7.7% (active),32.2%,22.4%,21.3%
CCOP(=O)(OCC)C(NC(C)=O)C(=O)SCCN (stereo not given),103%,105%,100%,97.9%,99.5%,112%,91.7%,100%,109%,104%,110%,110%,147%,105%,111%,111%,95.5%,111%,104%,112%
COc1cc2cc(C(=O)N3C[C@@H](CCl)c4c3cc(OC(=O)N3CCN(C)[C@@H]5CSSC[C@H]53)c3ccccc43)[nH]c2c(OC)c1OC,-57.9% (active),-92% (active),-86.3% (active),-62.1% (active),-28.4% (active),-31.2% (active),-37% (active),-23.1% (active),-33.9% (active),-20.4% (active),-54.7% (active),-61% (active),-9.08% (active),-56.1% (active),-96.4% (active),-65.9% (active),-56.2% (active),-23.6% (active),-79.9% (active),-9.39% (active)
COC(=O)c1ccc(-n2cc(CCCN(CCNc3ccnc4cc(Cl)ccc34)C(=O)CCC(=O)O[C@@H]3O[C@@H]4OC5(C)CC[C@H]6[C@H](C)CC[C@@H]([C@H]3C)[C@@]46OO5)nn2)cc1,52.4%,-61.5% (active),49.4%,44%,60.5%,36.3%,100%,15.9%,19.7%,49.2%,46.2%,40.4%,43.4%,11.4%,43.2%,22.2%,-49.6% (active),26%,49.5%,32.6%
